# High-throughput results: PubChem, Sanford-Burnham Center for Chemical Genomics
# A selection: hits, their analogues and other compounds. The true share with any hit is near 3.2%.
# CRFBP-R2 block: blocks CRF-induced signaling of the CRF-BP/CRF-R2 complex. HEK293 CRF-R2/CRF-BP, CRF-induced calcium fluorescence. inhibition, % at 11.8 µM. 350,000 compounds, 0.59% hits;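 active = inhibition of the ligand-induced calcium signal above about 50% at the single tested concentration, limit read from the data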
# PfG6PD inh: PfG6PD (Plasmodium falciparum) enzyme inhibition; 350,000 compounds, 0.78% hits; AID 504690; PfGluPho enzyme, NADPH resazurin-diaphorase fluorescence; inhibition, % at 20 µM;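 active = inhibition reaching at least a set limit at 20 µM in the primary screen, cut at about 59% in these data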
# Cardio protect: myocardial damage modulation in H9c2 cells; H9c2 cardiomyocytes, H2O2 injury protection, ATPLite, 2 h; protection from H2O2 cell death, % at 20 µM; 360,000 compounds, 0.63% hits; AID 588492;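 active = compounds giving at least 50% protection of heart cells from peroxide-induced death in the single-dose screen, raw or plate-pattern-corrected value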
# CRFBP-R2 agonist: agonists of human CRF-binding protein/CRF-R2 receptor complex; HEK293 CRF-R2/CRF-BP, calcium dye fluorescence (FLIPR); percent of saturating CRF peptide response; activation, % at 13.2 µM; 350,000 compounds, 0.46% hits; AID 588473;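 active = activation of at least 50%, plus an integration ratio under a set limit after plate pattern correction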
# aDG glyco act: increases alpha dystroglycan glycosylation; Pro5-aDG cells, alpha-DG glycosylation AlphaScreen (IIH6); 0% Pro5, 100% B10-LARGE cell signal; activation, % at 10 µM; 360,000 compounds, 0.22% hits; AID 624168;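 active = activation of at least 8% versus controls, or a plate z-score of at least 8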;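 note: Pro5 are CHO cells carrying HIG-tagged alpha-DG that lacks glycosylation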
# FAS TE block: blocks the thioesterase domain of human fatty acid synthase; inhibition, % at 15 µM; recombinant FAS-TE, OMFH fluorogenic substrate, fluorescence endpoint; P49327; 360,000 compounds, 0.67% hits;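 active = compounds whose normalised, plate-corrected inhibition of enzyme fluorescence in the single-dose primary screen is 50% or more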
# FAS-TE inh conf: confirmation of human fatty acid synthase thioesterase inhibitors; shares compounds with FAS TE block; recombinant FAS-TE, OMFH fluorogenic substrate, fluorescence; inhibition, % at 15 µM; 2,300 compounds, 45% hits;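 active = compounds inhibiting the enzyme by at least 50% at 15 µM in any one of the replicates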
# A number is an active result; . = inactive; / = no result given.
SMILES,CRFBP-R2 block,PfG6PD inh,Cardio protect,CRFBP-R2 agonist,aDG glyco act,FAS TE block,FAS-TE inh conf
CCCCCC(=O)Nc1ccc(-c2csc(N)n2)cc1,.,.,.,.,.,.,/
O=C(NCC1CCCO1)C1CCN(C2CCN(CCCC3CCCC3)CC2)CC1 (stereo unspecified),.,.,.,.,.,.,/
Cc1cccc(Nc2nnc(-c3ccc(N4CCOCC4)c([N+](=O)[O-])c3)c3ccccc23)c1,.,.,.,.,.,82,.
O=C(O)c1ccc2c(=O)n(-c3ccccc3)c(=S)[nH]c2c1,.,.,.,.,.,.,/
O=C1NC(=S)N/C1=C/c1cc([N+](=O)[O-])ccc1O,.,.,.,.,.,.,/
CSc1ccc(CN2CCC(C)(Oc3ccccc3F)C2)cc1 (stereo unspecified),/,/,.,/,.,.,/
Cc1cc(OCc2nc(N)nc(N)c2-c2ccc(Cl)c(Cl)c2)ccc1[N+](=O)[O-],.,.,.,.,.,51.2,.
Cc1ccc(NC(=O)CN(C)C(=O)c2ccc(Cl)c([N+](=O)[O-])c2)cc1,.,.,.,.,.,59.5,67.6
CCOC(=O)CCc1c(C(=O)OCC)[nH]c(CC)c1C(=O)OCc1ccccc1,.,.,.,.,.,.,/
CCOC(=O)C1=CC[C@H]2c3c(c4ccccc4n3C)C(=O)C1N2C(=O)OC(C)(C)C,.,.,.,.,.,63.1,46.1
C#CCOCCOCCOCCNc1nc(N2CCN(C(=O)CCCCCCCCCCNC(=O)[C@H](CCCCN)n3cc(CCCC(=O)O)nn3)CC2)nc(N2CCN(C(=O)CCCCCCCCCCNC(=O)[C@H](CCCN=C(N)N)n3cc(C[C@@H](C)CC)nn3)CC2)n1,.,.,.,.,.,.,/
Cc1ccc(S(=O)(=O)/C(C#N)=C/c2c(N3CCCCC3)nc3ccccn3c2=O)cc1,.,.,.,.,.,62,.
Cc1csc(SCC(=O)Nc2ccc(C)c(F)c2)n1,.,.,.,.,.,.,/
COc1ccc(CCn2c(=N)c(S(=O)(=O)c3ccc(C)cc3)cc3c(=O)n4ccccc4nc32)cc1,.,.,.,.,.,59,.
CC1Cc2ccccc2N1C(=O)CSc1nc2cc3c(cc2cc1C#N)OCO3 (stereo unspecified),.,.,.,.,.,74,.
COc1cc(OC)cc(C(=O)NCC(=O)OCc2ccc(Cl)c(Cl)c2)c1,.,.,.,.,.,.,/
N=c1c(S(=O)(=O)c2ccc(Cl)cc2)cc2c(=O)n3ccccc3nc2n1C1CCCC1,.,.,.,.,.,65,.
COc1ccc(S(=O)(=O)N(C)C[C@@H]2OCCCC[C@H](C)Oc3ccc(NC(=O)Nc4ccc(C(F)(F)F)cc4)cc3C(=O)N([C@H](C)CO)C[C@H]2C)cc1,.,.,.,.,.,84.8,.
O=C1/C(=C/C=C/c2ccccc2)Oc2c1ccc(O)c2CN1CCN(CCO)CC1,.,.,.,.,.,.,/
COCCNC(=O)C1CCCN(S(=O)(=O)c2cccc3nsnc23)C1 (stereo unspecified),.,.,.,.,.,.,/
CC1CC1C(=O)Nc1nc(-c2cccs2)c(-c2cccs2)s1 (stereo unspecified),.,.,.,.,.,.,/
CC1CC(C)CN(CCCCOc2ccc([N+](=O)[O-])cc2)C1 (stereo unspecified),.,.,.,.,.,.,/
CC[C@H](C)[C@H]1O[C@]2(CC[C@@H]1C)C[C@@H]1C[C@@H](CC=C(C)[C@@H](O[C@H]3C[C@H](OC)[C@@H](O[C@H]4C[C@H](OC)[C@@H](O)[C@H](C)O4)[C@H](C)O3)[C@@H](C)C=CC=C3CO[C@@H]4[C@H](O)C(C)=C[C@@H](C(=O)O1)[C@]34O)O2,.,.,.,.,.,54,.
COc1ccc(N2C(=O)C3ON(C4SC(=S)N(C)C4(C)C)C(c4ccc([N+](=O)[O-])cc4)C3C2=O)cc1 (stereo unspecified),.,.,.,.,.,.,/
Cc1cc(Nc2ccccc2C(=O)O)n2ncnc2n1,.,.,.,.,.,.,/
SMILES,CRFBP-R2 block,PfG6PD inh,Cardio protect,CRFBP-R2 agonist,aDG glyco act,FAS TE block,FAS-TE inh conf
COc1ccccc1NC(=O)c1cc([N+](=O)[O-])ccc1N1CCOCC1,.,.,.,.,.,.,/
CCOC(=O)C1CCN(C/C=C/c2ccccc2[N+](=O)[O-])CC1,.,.,.,.,.,.,/
CCn1cc(C(=O)NCCc2ccc(Cl)cc2)c(=O)c2cc(S(=O)(=O)N(C)C)ccc21,.,.,.,.,.,74.6,.
O=C(c1ccco1)N1CCN(C(=O)c2ccc(-c3ccc(Cl)cc3)o2)CC1,.,.,.,.,.,.,/
CN(C)S(=O)(=O)c1ccc(N2C(=O)CC2(/C=C/c2ccccc2)C(=O)NC2CCCC2)cc1 (stereo unspecified),.,.,.,.,.,60,.
COc1ccc(C2=NN(C(=O)c3ccccc3)C(c3cccc([N+](=O)[O-])c3)C2)cc1 (stereo unspecified),.,.,.,.,.,75,.
COc1ccc(-c2cc(C(=O)Nc3nc4c(C)cccc4s3)c3ccccc3n2)cc1OC,.,.,.,.,.,68,.
CCN1C(=O)[C@H]2[C@@H](c3ccc(-c4ccccc4)c(OC)c3)N[C@@](Cc3ccccc3)(C(=O)OC)[C@H]2C1=O,.,.,.,.,.,68.6,.
CCN1C(=O)[C@H]2[C@@H](c3ccc(-c4ccc(F)cc4)c(OC)c3)N[C@@](Cc3ccccc3)(C(=O)OC)[C@H]2C1=O,.,.,.,.,.,89.8,.
CC1(C)CC(=O)C=C(c2ccccc2-c2ccc3cc[nH]c3c2)C1=O,.,.,.,.,.,.,/
O=C(Nc1nc(-c2ccccc2)cs1)c1ccc2c(=O)n3c(nc2c1)CCCCC3,.,.,.,.,.,62,.
Cc1cc(C)cc(Nc2ccc(C(=O)O)cc2N)c1,.,.,.,.,.,.,/
NC(=O)[C@@H]1CC2(CC(c3cccc(NC(=O)CC(c4ccccc4)c4ccccc4)c3)=NO2)CN1C(=O)COc1ccc(Cl)cc1 (stereo partly specified),.,.,.,.,.,60,.
Cc1cccc2c1N(C(=O)CN1C(=O)c3ccccc3C1=O)C(C)(C)c1ssc(=S)c1-2,.,.,.,.,.,.,/
O=c1c(Br)c(N2CCCCC2)cnn1-c1ccccc1,.,.,.,.,.,.,/
COc1ccc([N+](=O)[O-])cc1NC(=O)CCCOc1ccccc1,.,.,.,.,.,67.8,70.6
COc1cc2c(cc1OC)C(=Cc1ccc(N(C)C)cc1)C=C2,.,.,.,.,.,.,/
Cc1cc(C)c(Nc2cc(S(=O)(=O)O)c(N)c3c2C(=O)c2ccccc2C3=O)c(C)c1,52.7,.,.,.,.,74.9,.
